The list is not random: actives were taken first. Their share in the collection is about 2.2%.
TDP43 rescue – TDP-43 toxicity inhibition in yeast. Potency, µM (highest dose often 46.1 µM), without a hit: top-dose growth rescue (activation), usual class: activators. TDP-43 expressing yeast growth rescue, BacTiter-Glo, 24 h. 410,000 compounds, 1.8% hits; further: % of control where 0% means no effect; nearly all actives have a fitted effect of over 50% in size
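Galactose-induced TDP-43 yeast, OD600=0.02, compound pinned; 24 hr, 30 deg C; BacTiter-Glo luminescence for growth. Inhibitors of TDP-43 toxicity read as activators.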
Abeta yeast res – restores growth of yeast expressing A-beta42 peptide; 410,000 compounds, 0.063% hits; yeast expressing A-beta42, growth rescue, OD600, 48 h; response scale: 0% DMSO, 100% iron-clioquinol control; Potency, µM (highest dose often 46.1 µM), actives largely listed as activators; AID 1347071; further: nearly all actives have a fitted effect of over 55% in size
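Growth rescue measured by 600 nm absorbance after 48 h yeast culture at 30 C with compound. Values normalized between DMSO and an equimolar ferric chloride plus clioquinol control.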
FUS suppressor – suppressors of FUS proteinopathy in yeast. 390,000 compounds, 0.24% hits. S. cerevisiae FUS-expressing, growth rescue, OD600, 24 h. Potency, µM (series often up to 76.6 µM), most hits filed as activators. AID 1347120;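 further: plate controls were DMSO vehicle for no effect and reference control for full effect; nearly all actives have a fitted effect of over 55% in size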
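Restored growth of FUS-toxic S. cerevisiae, read as 600 nm absorbance after 24 h at 30C in galactose medium (starting OD 0.005). Controls CP55940 and DMSO.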
Mito fusion yeast – blocks mitochondrial division or promotes mitochondrial fusion; S. cerevisiae fusion-defective mutant growth rescue, CellTiterGlo 48 h; Potency, µM (top dose mostly 46.1 µM), without a hit: at the top dose growth rescue (activation), usual class: activators; AID 485298; 320,000 compounds, 0.23% hits; further: % of control where 0% means no effect; nearly all actives have a fitted effect of over 45% in size
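Growth-rescue viability read-out: after 48 h at the non-permissive 37C in glycerol/ethanol YPEG, yeast mitochondrial fusion mutants are measured by CellTiterGlo luminescence; compounds (23 nl pinned per well) restoring growth score as division inhibitors or fusion activators.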
aSyn yeast inh – rescues yeast growth from alpha-synuclein toxicity; Yeast expressing alpha-synuclein, growth rescue, BacTiter-Glo, 24 h; Potency, µM (highest dose often 46.1 µM), inactives show at the highest dose growth rescue (activation), actives largely listed as activators; 370,000 compounds, 0.14% hits; further: % of control where 0% means no effect; nearly all actives have a fitted effect of over 65% in size
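Rescue of yeast growth: cells expressing toxic alpha-synuclein, induced in galactose at OD600 0.02, incubated with compound 24 h at 30 C. ATP luminescence quantified growth; inhibitors of toxicity appear as activators.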
* hit, by the source's call; i = inactive; ? = inconclusive; · = no result given; [ ] = another dose, or the depositor's remark. The call rests on the fitted dose curve; in most records, active means well fitted curve in the direction sought with a large enough effect; inconclusive means small, poorly fitted or top-dose-only effect, or another doubt; inactive means no such curve, though single readings can be large; an effect the other way counts as inactive or inconclusive. Potency means the concentration at half of the fitted maximal effect.

SMILES | TDP43 rescue | Abeta yeast res | FUS suppressor | Mito fusion yeast | aSyn yeast inh
COc1ccccc1OCC(=O)N/N=C/C=C/c1ccc([N+](=O)[O-])o1 | 13µM* | i | · | ? | ?
S=C(NCCNC(=S)Nc1ccccc1)Nc1ccccc1 | 24% | i | i | 1% | 3%
O=C1N2CCCc3cccc(c32)C12Nc1ccccc1S2 (stereo not drawn) | 20µM* | i | · | -4% | ?
CC(C)(O)c1[nH]c2cc(C(F)(F)F)ccc2c1C(C)(C)O | 35µM* | ? | i | -6% | 13%
CCOC(=O)N1CCN(C(=O)c2cc(COc3cccc(C(F)(F)F)c3)on2)CC1 | 10µM* | i | · | 0% | 5%
O=S(=O)(NCC(c1ccco1)N1CCc2ccccc21)c1ccccc1 (stereo not drawn) | 22µM* | i | i | ? | 10%
O=C1Cc2ccccc2C(=O)N1Cc1cccc(Cl)c1 | 13µM* | i | i | -6% | 0%
O=C(OCc1nnc(-c2ccccc2)o1)c1ccc2c(c1)OCO2 | 3% | i | ? | 23% | -3%
CCCC(=O)NC(c1cccc([N+](=O)[O-])c1)c1ccc2cccnc2c1O (stereo not drawn) | 2% | i | i | · | -2%
CN(CC(=O)Nc1ccccc1Cl)C(=O)c1cc2c(s1)CCCCC2 | -3% | i | i | · | -3%
Cc1cc(Br)ccc1NC(=O)c1ccccc1-c1ccccc1 | ? | i | · | 14µM* | 2%
CC(C)(C)c1ccc(C(=O)NCCc2csc3nc(-c4ccccc4F)nn23)cc1 | 35µM* | i | ? | · | ·
CSc1nnc(NC(=O)Cc2coc3cc(C)ccc23)s1 | 23% | i | i | · | ·
CCc1c(C)sc(NC(=O)CC#N)c1C#N | -2% | i | 10µM* | 2% | -2%
COc1cc2c(cc1OC)CN(C(=O)c1ccc(Br)o1)CC2 | 16µM* | i | i | -6% | 5%
CCOC(=O)CSc1nnc(CCCCCN2C(=O)c3cccc4cccc(c34)C2=O)o1 | 3% | i | i | 9% | -1%
Cc1ccc(NC(=O)C2CC3CCC2C3)c(C)c1 (stereo not drawn) | · | · | i | · | ·
O=C(Cc1ccccc1)Nc1nc2ccccc2s1 | ? | 7.1µM* | i | 9% | 17%
CCN(CC)C(=O)CC[C@@H]1CC[C@]2(CCCN(S(=O)(=O)c3ccccc3)C2)O1 | · | · | i | · | ·
CCCCCCSc1nsc(NC(=O)CC(C)C)n1 | -14%[0.397 µM] | i | i | ? | 2%
Cc1ccc(C(=O)Nc2cccnc2Oc2ccc(Cl)cc2)cc1 | -3% | i | i | 7% | 3%
COc1ccc(N2CCN(C(=O)CSc3nc4ccccc4nc3Cc3ccc(Cl)cc3)CC2)cc1 | -6% | i | 32µM* | · | ·
COc1cc(OC)cc(-c2c(-c3cccs3)c3cc(-c4ccc(CN5CCOCC5)cc4)ccc3n2C)c1 | 22µM* | i | ? | · | -14%
COc1ccc(NC(=O)N(C)C[C@H]2Oc3c(NC(=O)c4nc5ccccc5s4)cccc3C(=O)N([C@@H](C)CO)C[C@H]2C)cc1 | 14% | i | 16µM* | · | -7%
CCN1CCCCC(NC(=O)c2cccc(C(F)(F)F)c2)C1=O (stereo not drawn) | · | · | i | · | ·
SMILES | TDP43 rescue | Abeta yeast res | FUS suppressor | Mito fusion yeast | aSyn yeast inh
COc1cccc(C(=O)OCC(=O)c2ccc(Br)s2)c1OC | 1.8µM* | i | i | -2% | -5%
O=c1[nH][nH]c2c1[C@H](c1ccccc1)O[C@H](C1CCCCC1)C2 | 35µM* | i | ? | · | 5%
O=C(Nc1ccccc1Oc1ccccc1)c1cccc([N+](=O)[O-])c1 | 14µM* | i | i | 9% | ?
O=C(N/N=C/c1cn(-c2cccs2)nc1-c1ccccc1)c1ccccc1Cl | 0% | i | · | 18µM* | 8%
O=[N+]([O-])c1ccc(N2CCCCC2)cc1N1CCOCC1 | 5% | i | i | 2% | 2%
CC1(C(=O)NS(=O)(=O)c2ccc(Cl)cc2)CCN1C(=O)C1(c2ccccc2)CCCC1 (stereo not drawn) | 14µM* | i | i | · | -10%
COc1ccccc1C1NC(c2ccc3c(c2)OCO3)=CC(c2cc(Cl)ccc2O)N1 (stereo not drawn) | · | · | · | · | -16%
COC1=C[C@H](C(=O)NCCNC(C)=O)[C@@]2(C)Cc3ccccc3[C@H]2CC1=O | · | · | i | · | ·
O=c1[nH]c2c(-c3nc(-c4ccc(Cl)cc4)cs3)c(O)cn2c2ccccc12 | · | · | · | · | -1%
COc1ccc(N(C(=O)/C=C\C(=O)Nc2ccc(C)cc2)C(C(=O)NCc2ccco2)c2ccc(C)cc2)cc1 (stereo not drawn) | -3% | i | ? | · | ·
COc1ccc(-c2nc3c4ccccc4ccn3c2Cc2ccccc2C(F)(F)F)cc1OC | 20µM* | i | ? | · | 17%
O=C(CN(CCc1ccccc1)S(=O)(=O)c1ccc(F)cc1)N1CCOCC1 | · | · | i | · | ·
O=C(Cc1ccc(Cl)cc1)NNC(=O)C1CC=CCC1C(=O)O (stereo not drawn) | · | · | · | 2% | ·
O=C(C[n+]1ccccc1Br)c1ccc(I)cc1 | · | · | · | · | 13%
Cc1ccc(/C(N)=N/OC(=O)c2ccc(C)cc2Cl)cc1 | 4µM* | i | · | -13% | -37%
COc1ccc(Nc2nc(-c3cc4cccc(OC)c4oc3=O)cs2)cc1 | 24% | i | · | -1% | -7%
COc1ccc(-c2csc3ncnc(N4CCN(S(=O)(=O)c5cccs5)CC4)c23)cc1 | 13µM* | i | i | -23% | 8%
O=C1C2ON(c3ccccc3)C(c3ccccn3)C2C(=O)N1c1ccc(Br)cc1 (stereo not drawn) | 13µM* | ? | i | 5% | 26%
CC1CCCC(NC(=O)CSc2ncnc3ccccc23)C1C (stereo not drawn) | 14µM* | i | i | · | 2%
COCCNC(=O)CSc1c2c(nc3ccc(Cl)cc13)CCCC2 | -3% | i | i | 18µM* | -8%
Nc1ccc(/C=C/c2cc(Cl)nc3ccccc23)cc1 | · | · | · | · | 18%
N/C(=N\OC(=O)c1ccc(Cl)cc1Cl)c1ccc(Cl)cc1 | 10% | i | i | 13% | -42%
COc1ccc(C(=O)C2(C(=O)NCCO)CC(c3ccccn3)=NO2)cc1 (stereo not drawn) | · | · | i | · | ·
CC(=O)c1ccc(NC(=O)CNc2cc(S(=O)(=O)N3CCOCC3)ccc2N2CCCC2)cc1 | 4% | i | ? | -3% | -4%
Cc1ccccc1N1CCN(C(=O)C2CCC(=O)N(C3CCCC3)C2)CC1 (stereo not drawn) | -3% | i | i | 3% | 0%
CCn1nc(C)c2c(-c3ccccc3)cc(=O)n(C(C)C(=O)Nc3cccc(F)c3)c21 (stereo not drawn) | 7% | i | ? | · | ·
O=C(COc1ccc(Cl)cc1)NNC(=O)c1ccccn1 | 14µM* | ? | i | 2% | ?
COc1ccc(NS(=O)(=O)c2ccc3ccccc3c2)c2ncccc12 | ? | 4.5µM* | i | 24% | ?
Cc1ccccc1-c1nnn(CC(=O)NC(=O)NC2CCCC2)n1 | 13% | i | · | · | 7%
